Screening results: PubChem BioAssay, Broad Institute
Hits are enriched below; roughly 2.1% of the tested compounds scored in any of these assays.
Ecoli rRNA inh: inhibits bacterial ribosomal RNA function over humanized ribosomes; E. coli WT GFP vs humanized-ribosome RFP mutants, fluorescence, 24 h; active compounds read low; DMSO median 0, no signal -100; GFP signal change (wild-type ribosome), % (concentration not given with the values); 1.6% of 350,000 active;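 active = significant combined selectivity score with lowered wild-type GFP, culture density cut under 30%, mutant RFP and density less affected; inactive = any of these conditions unmet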
ERAP1 HTS inh: blocks human ERAP1 aminopeptidase activity. recombinant ERAP1, Leu-AMC fluorescence, 60 min. 0.15% of 340,000 active. Q9NZ08. inhibition, % at 10.7 µM;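 active = mean replicate inhibition of at least 30%, or all replicates individually reaching that 30% level; inactive = mean below 30% and not every replicate reaching it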;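 also: 0% = neutral control wells and 100% = L-leucinethiol positive control wells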
Target sequence (Q9NZ08 whole entry, looked up): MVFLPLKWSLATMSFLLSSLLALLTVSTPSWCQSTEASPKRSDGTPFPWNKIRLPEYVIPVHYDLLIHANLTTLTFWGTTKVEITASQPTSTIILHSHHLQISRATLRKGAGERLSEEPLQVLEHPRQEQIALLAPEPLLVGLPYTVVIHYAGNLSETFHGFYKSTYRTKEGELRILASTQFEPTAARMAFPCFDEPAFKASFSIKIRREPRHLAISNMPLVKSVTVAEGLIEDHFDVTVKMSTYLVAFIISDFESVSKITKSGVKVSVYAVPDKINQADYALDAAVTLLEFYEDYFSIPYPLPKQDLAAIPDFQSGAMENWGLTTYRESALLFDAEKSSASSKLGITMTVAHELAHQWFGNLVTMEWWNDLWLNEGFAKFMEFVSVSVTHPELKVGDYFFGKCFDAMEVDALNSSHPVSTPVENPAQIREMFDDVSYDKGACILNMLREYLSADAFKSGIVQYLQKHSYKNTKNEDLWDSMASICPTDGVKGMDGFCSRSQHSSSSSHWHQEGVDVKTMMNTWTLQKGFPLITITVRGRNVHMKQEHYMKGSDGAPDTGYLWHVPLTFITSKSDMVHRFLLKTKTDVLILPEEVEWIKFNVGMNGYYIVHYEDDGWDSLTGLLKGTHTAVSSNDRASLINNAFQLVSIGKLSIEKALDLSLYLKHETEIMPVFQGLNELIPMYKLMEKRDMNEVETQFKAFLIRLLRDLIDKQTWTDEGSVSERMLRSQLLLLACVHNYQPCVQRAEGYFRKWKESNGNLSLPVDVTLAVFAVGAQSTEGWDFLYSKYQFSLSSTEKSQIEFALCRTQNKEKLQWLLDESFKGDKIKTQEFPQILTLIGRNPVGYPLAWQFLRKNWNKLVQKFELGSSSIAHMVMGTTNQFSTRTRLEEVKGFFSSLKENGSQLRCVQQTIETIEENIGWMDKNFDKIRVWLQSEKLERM
ARNT TACC3 PPI: disruptors of human ARNT/TACC3 interaction; Q9Y6A5; AlphaScreen His-ARNT PAS-B/GST-TACC3 binding, luminescence; TACC3 fragment carries E629A point mutation; inhibition, % at 9.99 µM; AID 623870; 0.66% of 390,000 active;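 active = mean inhibition of replicates at least 50% and at least half of replicates each reaching 50%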;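 also: 0% = complete ARNT plus TACC3 wells and 100% = ARNT alone without TACC3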
PvdQ acylase: P. aeruginosa PvdQ acylase inhibition; purified PvdQ acylase, fluorescence plate reader; inhibition, % at 10 µM; 0.063% of 340,000 active; AID 488965; in the data active = inhibition above about 30%, passing the limit was not always enough;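 also: 0% = vehicle neutral wells and 100% = reference inhibitor wells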
F508del corr: CFTR F508del correction in bronchial cells; CFBE cells, YFP halide quenching; stimulated with forskolin plus potentiator P3; % fluorescence drop versus neutral controls; activity (quench increase), % at 7.58 µM; 0.36% of 350,000 active;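 active = mean added fluorescence quench of at least 8% versus neutral control, with both replicates also reaching 8%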;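 also: cells transiently co-express mutant CFTR-F508del with the halide-sensitive YFP; corrector assay measuring rescue of mutant channel to the surface after 24 h compound exposure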
* hit, by the source's call; . = not tested or not shown.

SMILES | Ecoli rRNA inh | ERAP1 HTS inh | ARNT TACC3 PPI | PvdQ acylase | F508del corr
C/C(=N/OC(=O)C1CC1c1ccccc1)c1ccccc1 (stereo not given) | -20.9* | 0.4 | -0.7 | -20.6 | -1.3
Cc1nn(C(C)(C)C)c(C)c1/C=N/OC(=O)Nc1ccc(Cl)cc1 | -26.6* | -2.4 | -8.9 | 5.2 | -0.4
CC(=O)C(=Cc1ccc(Cl)cc1)C(=O)c1ccccc1 | -35.0* | -0.6 | . | . | 4.6
O=C(CSc1nnc2nnc3ccccc3n12)N1CCOCC1 | -24.6* | 3.1 | -4.7 | -13.4 | -1.3
O=C(C[C@@H]1CC[C@H]2[C@@H](COC[C@H](O)CN2C(=O)Nc2ccc3c(c2)OCO3)O1)N1CCN(c2ccccc2)CC1 | -5.1 | . | 7.3 | . | 0.4
C[C@H](CO)N1C[C@H](C)[C@@H](CN(C)C(=O)NC2CCCCC2)Oc2ncc(-c3ccccc3F)cc2C1=O | 0.8 | -3.7 | -3.8 | . | -2.2
CCNC(=O)[C@@H]1[C@@H](CO)[C@@H]2Cn3c(ccc(-c4cccc(F)c4)c3=O)[C@H]1N2C(=O)c1ccccn1 | 0.4 | 0.0 | 0.0 | . | -1.5
COc1ccc(C=NNC(=O)CCCC(=O)NN=Cc2ccc(OC)c(O)c2)cc1O | 8.6 | 0.0 | 0.0 | -13.3 | 15.1*
O=C(Nc1ccccc1)N1CCN(c2nc(-c3ccccc3)ns2)CC1 | -30.4* | 6.7 | 2.5 | 7.1 | -1.3
COC(=O)C1=C(C)N(Cc2ccccc2C(F)(F)F)C(=NCc2ccc(C(F)(F)F)cc2)NC1c1ccc(Cl)cc1 (stereo not given) | -0.3 | 0.2 | . | . | 5.0
COc1ccccc1NC(=O)N[C@@H]1C=C[C@H](CC(=O)N2CCC(Cc3ccccc3)CC2)O[C@@H]1CO | -7.7 | 3.8 | 0.4 | . | -1.0
Cn1nc(C(C)(C)C)cc1NC(=O)Nc1cc(Cl)cc(Cl)c1 | -20.4* | -4.3 | -3.8 | -11.3 | 3.5
O=C(C[C@H]1CC[C@@H](NS(=O)(=O)c2ccccc2)[C@H](CO)O1)NCc1ccccc1F | -0.4 | -2.8 | -12.3 | . | 0.1
COc1ccccc1-c1nc(SCC(=O)Nc2ccccc2)n[nH]1 | -8.4 | -1.0 | -8.3 | 5.7 | 0.3
Cc1ncc(CO)c(/C=N/NC(=S)Nc2ccc(F)cc2)c1O | . | . | 53.8* | -11.0 | .
COCC(=O)N1[C@@H](CO)[C@@H](c2ccc(-c3ccccc3)cc2)C12CN(C(C)=O)C2 | 0.1 | 0.2 | . | . | -2.8
COc1ccc(C2c3ccsc3CCN2C(=O)C(C)(C)C)cc1 (stereo not given) | -46.6* | -2.2 | 4.1 | -15.2 | .
C=CCn1c(CNc2ccccc2)nnc1SCC(=O)N/N=C/c1ccc(O)cc1O | . | . | 58.4* | 0.6 | .
COc1ccccc1OCc1ccc(C(=O)Nc2cc(OC)c(OC)c(OC)c2)o1 | -22.0* | 3.5 | 0.0 | -13.1 | -2.3
O=C(Nc1ccccc1)N1C[C@H]2[C@@H](c3ccccc31)[C@H](CO)N2C(=O)c1ccccn1 | 0.5 | 2.1 | 0.3 | . | 11.4*
Cc1ccc(C(=O)Nc2cccc(-c3cn4ccccc4n3)c2)cc1 | -29.1* | -3.3 | 7.6 | -7.8 | -1.2
C[C@@H]1CN([C@H](C)CO)S(=O)(=O)c2ccc(C#C[C@@H](C)O)cc2O[C@H]1CN(C)Cc1ccncc1 | -2.4 | -3.2 | 2.3 | . | -0.4
Cc1cc(C)c2nc(N(CCCN(C)C)C(=O)C3=COCCO3)sc2c1 | -2.6 | -4.8 | -0.7 | 4.3 | 3.5
COc1ccc(OC)c(-c2cc(-c3cccnc3)nc(N)c2C#N)c1 | 3.9 | . | -1.6 | -9.8 | 9.0*
O=[N+]([O-])c1ccc(Nc2ccccc2)c2nonc12 | -5.8 | 5.6 | 8.4 | 0.7 | 1.3
SMILES | Ecoli rRNA inh | ERAP1 HTS inh | ARNT TACC3 PPI | PvdQ acylase | F508del corr
COc1ccc(CC(=O)N2CCCC(C)C2)cc1 (stereo not given) | . | . | -5.9 | -4.3 | .
Cn1cccc1/C=C1\SC(=Nc2ccc(O)cc2)NC1=O | -25.2 | . | 3.0 | -0.6 | 12.0*
CC(=O)c1c(O)cc(C)n(Nc2nc(C)cc(C)n2)c1=O | . | . | 72.5* | -5.1 | .
COc1ccc(CC(=O)NCC(=O)N/N=C/c2c[nH]c3ccccc23)cc1 | -36.8* | 1.5 | -4.8 | -6.1 | -0.3
COc1ccc(NC(=O)Nc2ccc3c(c2)CC(=O)N([C@H](C)CO)C[C@@H](C)[C@H](CN(C)C(=O)Nc2ccc(C(F)(F)F)cc2)O3)cc1 | -5.9 | . | 5.9 | . | 0.0
CCOc1ncccc1C(=O)OCC(=O)NCCc1ccccc1 | . | . | -6.0 | -6.8 | .
CCOc1cc(C)cc2oc(=O)cc(-c3ccccc3)c12 | -36.5* | -1.7 | 1.9 | -10.9 | 2.3
S=c1[nH]nc(-c2cc(-c3ccccc3)n[nH]2)n1/N=C/c1ccc(Cl)cc1 | -4.0 | -4.0 | 2.6 | -5.4 | -1.7
COc1ccc(NC(=S)N(CCN2CCOCC2)C2CCN(C(C)=O)CC2)cc1Cl | 8.6 | . | 6.9 | 13.8 | -1.1
O=C(NC1CCCCC1)N1CC(=O)N2[C@@H](CO)[C@H](c3ccc(/C=C/c4ccccc4)cc3)[C@@H]2C1 | -9.0 | 0.3 | . | . | -3.0
O=C(O)CCC(=O)NCc1c(Cl)cccc1Sc1ccc(Cl)cc1 | -25.4* | -3.0 | . | . | .
N#Cc1ccc(-c2ccc3c(c2)[C@@H]2[C@@H](CCN2C(=O)C2CC2)[C@@H](CO)N3)cc1 | 4.5 | 1.3 | 2.5 | . | -1.5
COc1ccc(C=NNC(=O)CCCC(=O)NN=Cc2ccc(OC)c(OC)c2)cc1OC | 8.0 | 2.5 | -1.5 | -13.8 | 3.1
CC(C)NC(=O)Nc1cccc2c1O[C@@H](CN(C)Cc1ccc(Cl)c(Cl)c1)[C@@H](C)CN([C@H](C)CO)C2=O | -6.0 | -1.6 | 3.3 | . | 1.9
O=C1NC[C@H](CCCCN2C[C@H](Cc3ccccc3)N(CCc3ccc(O)cc3)C(=O)C2=O)N(CCc2ccc(O)cc2)C1=O | 17.2 | -8.0 | . | . | 5.2
COc1ccc(-c2ccc(OC)cc2)cc1 | . | . | -0.8 | 52.5* | .
C=CCc1ccc(OCCCCN2CCC(C)CC2)c(OC)c1 | . | . | -17.3 | 14.1 | .
O=C(Nc1cccc(O)c1)c1cc(-c2ccccc2Cl)on1 | -24.7* | -2.7 | -6.9 | -8.2 | 0.1
COCC(=O)Nc1ccc2c(c1)C(=O)N(C)[C@H]1CC[C@H](CC(=O)NCCc3ccccc3)O[C@H]1CO2 | 2.4 | 1.1 | 11.6 | . | 3.2
CCCCN(C)C1=CC2=CC(=C(C#N)C#N)CCC2CC1 (stereo not given) | 87.1 | -1.6 | . | -4.0 | 33.8*
CC(C)c1ccc(OC(=O)c2ccc3c(=O)n4c(nc3c2)CCC4)cc1 | -1.4 | 77.8* | -3.9 | -3.6 | 4.3
COC(=O)C[C@@H]1C[C@H]2c3cc(NC(=O)Nc4ccc(F)cc4)ccc3O[C@H]2[C@H](CO)O1 | -7.4 | . | 6.3 | . | 0.8
C/C(=N\NC(=O)c1ccc(O)cc1)c1ccc(N2CCOCC2)cc1 | 2.6 | 5.6 | -6.9 | 7.4 | 0.2
CC(C)(C)N/N=C1\CC(c2ccccc2)Oc2ccccc21 (stereo not given) | . | . | 0.0 | 9.6 | .
CN=c1scc(C)n1/N=C/c1ccc(O)c(O)c1O | . | . | 33.3 | 15.9 | .
C[C@@H]1CN([C@@H](C)CO)S(=O)(=O)c2ccc(-c3ccccc3)cc2O[C@H]1CN(C)C(=O)C1CC1 | -6.7 | . | . | . | -1.4
CCN(Cc1ccccc1)c1ccc(/C=N/N2CCOCC2)cc1 | -21.8* | -5.0 | 11.2 | -6.1 | 0.1
